High-throughput results as filed in PubChem.
Lamin A splicing: qHTS Assay for Modulators of Lamin A Splicing; Potency, µM (series often up to 46.1 µM), actives largely listed as inhibitors; HeLa LMNA splicing GFP/RFP minigene ratio, 48 h; 0.01% of 200,000 active; active = well fitted inhibition curve with a large enough effect in the signal ratio, with a control signal flat, not every such curve was filed as active; inconclusive = small, poorly fitted or top-dose-only effect, or effect the other way, or a change in a side signal; the % refers to the signal ratio
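S3 HeLa stable clones carrying a lamin A-EGFP splicing minigene plus DsRed2 were seeded at 600 cells/well in Opti-MEM with 2% FBS, pin-dosed and incubated 48 h at 37°C. Acumen cytometry (488 nm) gave the GFP/RFP total-intensity ratio.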
JMJD2E inh: qHTS Assay for Inhibitors of Human Jumonji Domain Containing 2E (JMJD2E); 1.6% of 230,000 active; AID 2147, 2009; Lysine-specific demethylase 4E (Homo sapiens), B2RXH2; Potency, µM (series often up to 57.1 µM), most hits filed as inhibitors; JMJD2E catalytic domain, FDH-coupled NADH fluorescence (FDH is formaldehyde dehydrogenase); note: nearly all actives have a fitted effect of over 50% in size
ALDH1A1 inh: qHTS Assay for Inhibitors of Aldehyde Dehydrogenase 1 (ALDH1A1); Aldehyde dehydrogenase 1A1 (Homo sapiens), P00352; Purified ALDH1A1, NADH fluorescence, propionaldehyde substrate; Potency, µM (top dose mostly 75.3 µM), hits mostly inhibitors; 7.3% of 220,000 active; active = well fitted inhibition curve with a large enough effect, not every such curve was filed as active; inconclusive = small, poorly fitted or top-dose-only effect, or another doubt; inactive = no such curve, though single readings can be large or run the other way
Target sequence (P00352 whole entry, looked up): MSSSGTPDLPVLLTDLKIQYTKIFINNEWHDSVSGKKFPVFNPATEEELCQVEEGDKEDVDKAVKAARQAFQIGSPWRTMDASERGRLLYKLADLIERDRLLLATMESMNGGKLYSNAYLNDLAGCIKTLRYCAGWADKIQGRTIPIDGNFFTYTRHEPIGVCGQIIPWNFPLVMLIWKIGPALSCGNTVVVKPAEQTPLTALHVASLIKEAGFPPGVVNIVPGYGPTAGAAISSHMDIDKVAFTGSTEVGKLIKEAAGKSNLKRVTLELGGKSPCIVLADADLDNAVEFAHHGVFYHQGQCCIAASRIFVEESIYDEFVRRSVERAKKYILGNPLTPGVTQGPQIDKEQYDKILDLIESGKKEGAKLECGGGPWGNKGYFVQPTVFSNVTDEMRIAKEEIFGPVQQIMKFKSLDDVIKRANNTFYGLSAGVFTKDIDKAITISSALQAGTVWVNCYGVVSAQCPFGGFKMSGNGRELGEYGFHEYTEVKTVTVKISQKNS
miR-21 act: qHTS Assay for Modulators of miRNAs and/orActivators of miR-21 | HeLa miR-21 FLuc reporter, luciferase, 48 h | Potency, µM (series often up to 38.3 µM), actives largely listed as activators | 340,000 tested, under 10 active | AID 2288, 2010;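 note: miR-21 action dims this reporter so a rising signal means less miR-21 action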
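HeLa cells endogenously expressing miR-21, stably carrying CMV-driven firefly luciferase with a downstream miR-21 binding site, 2000 cells/well. Titrations up to approximately 40 uM, 48 hours; luciferase luminescence read.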
G9a block: qHTS Assay for Inhibitors of Histone Lysine Methyltransferase G9a; Histone-lysine N-methyltransferase EHMT2 (Homo sapiens), Q96KQ7; G9a H3K9 monomethylation, AlphaScreen, 2 h; Potency, µM (top dose mostly 102 µM), usual class: inhibitors; 8.8% of 350,000 active; AID 504332, 2011; note: nearly all actives have a fitted effect of over 75% in size
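Enzyme 20 nM + cpd, 15 min RT; add b-H3K9 pep 500 nM / SAM 20 uM; 2 h RT; anti-H3K9me1 Ab 0.5 ug/mL + SA donor / anti-rabbit acceptor beads 20 ug/mL each, 10 min; AlphaScreen read.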
Sfp inh: qHTS Assay for Inhibitors of Bacillus subtilis Sfp phosphopantetheinyl transferase (PPTase); 4'-phosphopantetheinyl transferase ffp (Bacillus subtilis), Q9F4F7; Biochemical Sfp PPTase activity, qHTS; Potency, µM, hits mostly inhibitors; 3.5% of 310,000 active; AID 1490, 2009;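 note: the enzyme is Sfp with the accession as filed and its product quenches rhodamine fluorescence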
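Sfp 15 nM + cpd, 15 min RT; start w/ rhodamine-CoA 5 uM, BHQ-2-YbbR 12.5 uM (final); 50 mM Hepes pH 7.6, 10 mM MgCl2, 0.01% NP-40, 0.01% BSA; read 525/598 nm at 0 and 30 min.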
A number is an active result; [ ] = dose if it differs, or a comment. Sampled rows, rich in hits. Any-hit rate of the full collection: about 13%. Unless noted, calls come from the whole dose curve; as a rule, active = well fitted curve in the direction sought with a large enough effect; inconclusive = small, poorly fitted or top-dose-only effect, or another doubt; inactive = no such curve, though single readings can be large; an effect the other way counts as inactive or inconclusive.

For COc1ccccc1C(=O)NNC1CC(=O)N(c2ccc3c(c2)OCCO3)C1=O (stereo unspecified) the results were Lamin A splicing inactive, JMJD2E inh inactive, ALDH1A1 inh inactive, miR-21 act inactive, G9a block inactive and Sfp inh inactive.
Cc1nn2c(-c3ccco3)ccnc2c1-c1ccc(Br)cc1 was read as miR-21 act inactive and G9a block inactive.
`Cc1ccc(C(=O)Nc2sc(C)c(C)c2C(=O)c2ccccc2)cc1` gave Lamin A splicing inactive, JMJD2E inh inactive, ALDH1A1 inh 10µM, miR-21 act inactive, G9a block 8.9µM and Sfp inh 20µM.
For O=C(Nc1nc2n(n1)C(c1ccccc1)C=C(c1ccc(Cl)cc1)N2)c1ccco1 (stereo unspecified) the results were miR-21 act inactive and G9a block inconclusive.
Screening COc1cc2[nH]c(=O)n(CCCC(=O)N(C)Cc3ccccc3)c(=O)c2cc1OC returned miR-21 act inactive and G9a block inactive.
`CC(=O)Nc1ncc(N=Nc2cccc(C(F)(F)F)c2)s1` gave miR-21 act inactive, G9a block 44.7µM and Sfp inh inactive.
CC(=O)[C@]1(O)Cc2c(O)c3c(c(O)c2[C@@H](O[C@H]2C[C@H](N)[C@H](O)[C@H](C)O2)C1)C(=O)c1ccccc1C3=O was read as Lamin A splicing inconclusive, JMJD2E inh inconclusive, ALDH1A1 inh inconclusive, G9a block 13µM and Sfp inh inactive.
`CC(=O)Nc1ccccc1O` gave Lamin A splicing inactive, JMJD2E inh inactive, ALDH1A1 inh inactive, miR-21 act inactive, G9a block inactive and Sfp inh inactive.
Screening CCn1c(SCC(=O)Nc2ccc(C)cc2)nnc1-c1ccccn1 returned JMJD2E inh inactive, miR-21 act inactive, G9a block 50µM and Sfp inh inconclusive.
Cc1cc(C(C2C(=O)CC(C)(C)CC2=O)C2C(=O)CC(C)(C)CC2=O)cc(C)c1OC(F)F was read as miR-21 act inactive, G9a block 31.6µM and Sfp inh inactive.
`Cc1ccc(S(=O)(=O)N(C)C)cc1NC(=S)N1CCc2ccccc21` gave Lamin A splicing inactive, JMJD2E inh inactive, ALDH1A1 inh 25µM, miR-21 act inactive, G9a block inactive and Sfp inh inactive.
`CC(=O)c1ccc(NC(=O)Cc2cccs2)cc1` gave miR-21 act inactive, G9a block inconclusive and Sfp inh inactive.
Screening CCCNC(=O)COC(=O)/C=C/c1ccco1 returned Lamin A splicing inactive, JMJD2E inh inactive, ALDH1A1 inh inactive, miR-21 act inactive, G9a block inactive and Sfp inh inconclusive.
O=C(c1ccc(-c2ccc([N+](=O)[O-])cc2)o1)N1CCCCCCC1 was read as G9a block inactive[12.7 µM].
Cc1ccc(CNC(=O)[C@H](C)[C@H]2C[C@]2(C)[C@H](NC(=O)OCc2ccccc2)c2ccccc2)c(F)c1F was read as JMJD2E inh inactive, ALDH1A1 inh 3.2µM and Sfp inh inactive.
Screening O=C(c1c2c(nc3ccccc13)C(=O)N(C1CCCCC1)C2)N1CCN(c2ccc(F)cc2)CC1 returned Lamin A splicing inactive, miR-21 act inactive and G9a block inactive.
`CC(=O)N1CC(C)Oc2ccc(S(=O)(=O)NC(CC(=O)O)c3ccccc3C)cc21` (stereo unspecified) gave miR-21 act inactive, G9a block 50µM and Sfp inh inactive.
For CCN(CC)CCOCCOC(=O)C(CC)(CC)c1ccccc1 (tested in a mixture with another compound) the results were Lamin A splicing inconclusive, G9a block inactive and Sfp inh inactive.
COc1ccc(C(Nc2ccccn2)c2ccc3ccc(C)nc3c2O)cc1C (stereo unspecified) was read as miR-21 act inactive and G9a block 8.9µM.
For COc1cccc(CN2CCN(Cc3ccco3)CC2)c1 the results were miR-21 act inactive, G9a block 10µM and Sfp inh 44.7µM.
For Cc1c(C)c2cc3c(C)coc3cc2oc1=O the results were miR-21 act inactive, G9a block inconclusive and Sfp inh inactive.
Screening O=C(O)c1cccc2c(/C=N/Nc3ccccn3)c[nH]c12 returned JMJD2E inh inconclusive, miR-21 act inactive and Sfp inh 50µM.
For OC[C@@H]1O[C@@H](n2cnc3c(SCc4ccccc4)ncnc32)[C@@H](O)[C@H]1O the results were ALDH1A1 inh inactive[13.5 µM].
`O=C(NC(=S)Nc1ccc(S(=O)(=O)Nc2ncccn2)cc1)c1ccc(Br)cc1` gave Lamin A splicing inactive, JMJD2E inh inactive, ALDH1A1 inh inconclusive, miR-21 act inactive, G9a block 50.1µM and Sfp inh inconclusive.
Cc1ccc(/C(O)=C2/C(=O)C(=O)N(c3ccccn3)C2c2cccc([N+](=O)[O-])c2)cc1 (stereo unspecified) was read as miR-21 act inactive, G9a block 35µM and Sfp inh inactive.
`CCOC(=O)c1c(C)[nH]c(C(=O)CN2CC(C)OC(C)C2)c1C` (stereo unspecified) gave Lamin A splicing inactive, JMJD2E inh inactive, ALDH1A1 inh 7.9µM, miR-21 act inactive, G9a block inconclusive and Sfp inh inactive.
Cc1ccc(N=C2C(=O)Nc3c(C)cccc32)cc1 was read as miR-21 act inactive, G9a block inactive and Sfp inh inactive.
O=C(O)COc1ccccc1C(Nc1ccccn1)c1cc(Cl)c2cccnc2c1O (stereo unspecified) was read as Lamin A splicing inactive, JMJD2E inh inconclusive, ALDH1A1 inh inactive, miR-21 act inactive, G9a block 7.94µM and Sfp inh inactive.
`CSc1ccc(C2Nc3cccc4cccc(c34)N2)cc1` gave miR-21 act inactive, G9a block inactive[0.501 µM] and Sfp inh inactive.
Screening CCOc1ccc(-c2nnc(SCC(=O)Nc3cc(F)ccc3F)o2)cc1 returned miR-21 act inactive and G9a block inactive.
